What all share (experiment): NCI-60 one-dose screen, 48 h (100 = growth as untreated, 0 = no growth, -100 = all killed)
What all share (conditions): 10 µM unless noted

The test system of assay [1] is DU-145 prostate.
The subject of assay [2] is K-562 leukemia.
The test system of assay [3] is MALME-3M melanoma.
For assay [4], the system named is MDA-MB-231 breast.
Assay [5] concerns RXF 393 renal.
Assay [6] deals with SF-268 CNS.
In assay [7] the test system is SF-295 CNS.
In assay [8] the test system is SF-539 CNS.
Assay [9] has as its system UACC-257 melanoma.
For assay [10], the system named is M14 melanoma.
Assay [11] deals with HCT-15 colon.
For assay [12], the system named is HT29 colon.
For assay [13], the system named is SNB-75 CNS.
Assay [14] deals with SNB-19 CNS.
In assay [15] the test system is U251 CNS.
Assay [16] deals with PC-3 prostate.
Assay [17] relates to SK-MEL-5 melanoma.
Assay [18] relates to UACC-62 melanoma.
The test system of assay [19] is LOX IMVI melanoma.
Assay [20] relates to SK-MEL-28 melanoma.

Compounds without any hit were thinned out: in the full panel of roughly 83,000, 20% have a hit.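 Activity criterion: percent growth below 10, measured after cells in 96-well plates were exposed to a single compound concentration for 48 hours.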 Unmarked numbers belong to inactive results. Calls of active or inactive are those of the source.

This note sets out measurements from PubChem BioAssay (NCI).

As to `COc1cccc(/C=N/NC(=O)c2ccccc2N2CCCC2)c1O`, the growth in assay [1] was 68%; in [2], 13.6%; in [3], 75.7%; in [4] it was 47.8%; in assay [5] it was 63.8%; in [6], 38.8%. Further, the growth is 86.2% in [7]; 61.8% in [8]; -29.8% (active) in [9]; 48.5% in [10]; 19.4% in assay [11]; 69.3% in assay [12]. Also, the growth in assay [13] is 67.4%; in [14], 65.8%; in assay [15] it was 46.7%; in assay [16], 72%; in [17], 58.4%; in assay [18], 42.5%. In addition, the growth was 25.4% in [19] and 72.1% in [20].

Regarding `Cc1ccc(-c2nc(/C=C3/C(=O)Nc4ccc(F)cc43)c3ccccn23)cc1`, the growth in [1] was -23.1% (active); in assay [2], 93.7%; in assay [3], 75.8%; in assay [4], 91%; in assay [5], 63.5%; in assay [6] it was 75.6%. The growth in [7] was 76%; in assay [8], 82.3%; in assay [9], 95.5%; in assay [10], 98.8%; in assay [11], -3.43% (active); in assay [12], 17.2%. The growth in assay [13] is 92.2%; in assay [14], 95%; in [15], 64.3%; in assay [16], 68.1%; in assay [17] it was 86.7%; in [18], 74.7%. The growth in assay [19] is 63.8%; in [20], 103%.

As to `C#COc1cccc(Nc2ncnc3cc(NC(=O)[C@@H](C)Cl)ccc23)c1`, the growth in assay [1] was 13% [6.25 µM]; in assay [2] it was 7.85% [6.25 µM] (active); in assay [3], 38.2% [6.25 µM]; in assay [4] it was 24.5% [6.25 µM]; in assay [5] it was 7.55% [6.25 µM] (active); in assay [6], 21.6% [6.25 µM]. Also, the growth was 7.32% [6.25 µM] (active) in [7]; -5.67% [6.25 µM] (active) in assay [8]; 36.9% [6.25 µM] in assay [9]; 10.4% [6.25 µM] in assay [10]; 11.6% [6.25 µM] in [11]; 0.0167% [6.25 µM] (active) in assay [12]. For the same compound, the growth in [13] was -7.9% [6.25 µM] (active); in assay [14], 19.3% [6.25 µM]; in assay [15], 4.37% [6.25 µM] (active); in assay [16] it was 8.91% [6.25 µM] (active); in assay [17], 14.2% [6.25 µM]; in assay [18], 24.9% [6.25 µM]. For the same compound, the growth in [19] is 11.4% [6.25 µM]; in [20], 38% [6.25 µM].

As to `C[C@H](C(=O)N(CCc1ccc(Cl)c(Cl)c1)Cc1cncs1)[C@@H]1CC[C@H](C[C@H](C)n2cc(CN3CCC(c4ccc(Cl)cc4)CC3)nn2)O1`, the growth in assay [1] is 112%; in [2], -75.9% (active); in assay [3] it was 101%; in assay [4], 93.5%; in assay [5], 103%; in assay [6], 102%. The growth in assay [7] is 99.2%; in assay [8], 101%; in assay [9] it was 102%; in assay [10], 99.1%; in assay [11], 99.6%; in [12] it was 102%. Besides, the growth in assay [13] was 97.6%; in [14], 94.5%; in assay [15] it was 100%; in [16], 86.5%; in assay [17] it was 101%; in assay [18] it was 90.3%. The growth in assay [19] was 98.3%; in assay [20], 102%.

As for `Cc1cc2c(cc1C)N(C(=O)CCl)CC(=O)N2`, the growth in assay [1] is 78.6%; in [2], 2.9% (active); in assay [3], 9.7% (active); in [4], 51.3%; in assay [5], 31.2%; in [6], 60.9%. The growth is 99.5% in assay [7]; 93.2% in [8]; 59.5% in assay [9]; 55% in assay [10]; 7.57% (active) in assay [11]; -60% (active) in [12]. The growth in assay [13] was 74.4%; in assay [14], 88%; in assay [15], 14.4%; in [16], 71.2%; in assay [17] it was 43.8%; in [18], 70.7%. The growth is -9.81% (active) in assay [19] and 77.1% in assay [20].

Consider `COC(=O)/C=C1/SC(=Nc2ccc([N+](=O)[O-])cc2)N(CCc2c[nH]c3ccc(O)cc23)C1=O`, for which the growth in assay [1] was 57.3%; in assay [2], 52.5%; in [3] it was 68.6%; in [4], 61.1%; in [5], 27.3%; in [6], 43.7%. Besides, the growth was 59.5% in assay [7]; 66.2% in [8]; 55.8% in [9]; 46% in assay [10]; 46.9% in [11]; 42.6% in assay [12]. Also, the growth in assay [13] was 54.4%; in assay [14], 40.3%; in [15], 36.3%; in assay [16] it was 38.6%; in assay [17], 50.5%; in assay [18] it was 30.1%. The growth in assay [19] is -21.9% (active); in assay [20] it was 52.7%.

On to `Nc1nc(N)c2c(n1)NC(c1cccc(Nc3ccnc4cc(C(F)(F)F)ccc34)c1)CC(c1ccc(Br)cc1)=N2` (stereo not given), for which the growth in assay [1] was 71.2%; in assay [2] it was 10.5%; in assay [3] it was 53.6%; in assay [4], 57.3%; in [5], 40.7%; in assay [6], 61.4%. The growth in assay [7] is 52%; in assay [8], 83.9%; in assay [9] it was 71.5%; in [10] it was 42.9%; in assay [11], 19.5%; in [12], 10.9%. The growth in [13] is 57.2%; in assay [14], 66.4%; in assay [15], 44.7%; in assay [16] it was 36.6%; in assay [17], 48.1%; in [18], 77.9%. For the same compound, the growth in assay [19] was 24.6%; in [20] it was 73.6%.

Take `COc1ccc(C(=O)Cn2c(C(=O)c3ccc(Cl)cc3)nc3ccccc32)cc1`: the growth in [1] was 98.3%; in assay [2] it was 45.7%; in assay [3], 70.7%; in assay [4], 65.5%; in [5] it was 14.2%; in assay [6] it was 66.7%. The growth in [7] was 51.8%; in [8], 91%; in assay [9], 70.8%; in assay [10] it was 14.8%; in assay [11], 33.6%; in [12] it was 51.2%. In addition, the growth in [13] was 53.8%; in assay [14], 74%; in assay [15], 65.3%; in assay [16] it was 68.9%; in [17] it was 41.9%; in assay [18], 54.1%. Besides, the growth in [19] is 74.8%; in assay [20], 71.2%.
